Results from PubChem BioAssay AID687014 (The Scripps Research Institute Molecular Screening Center, 2013).
Screen size: about 370,000 compounds; about 6,800 (1.8%) were called active.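 How the source made its calls: active means activation above a cutoff set at the mean of all screened compounds plus 3 SD (cut at about 10% in these data); inactive means the rest.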 The full list was thinned out, with actives kept by preference.

tested on: Nuclear hormone receptor DAF-12 (Heterodera glycines), GAL4 fusion; experiment: hgDAF-12 GAL4 fusion reporter activation – cell-based, luminescence, HEK293, UAS-luciferase, primary screen (AID 687014); conditions: HEK293 GAL4-hgDAF12 UAS-luciferase reporter, agonist luminescence; at 6.8 µM; active compounds read high; normalized to butyrate control;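 further: 0% = DMSO wells and 100% = sodium butyrate wells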

| SMILES | activation |
| --- | --- |
| COC(=O)C1=C(C)NC(=S)NC1c1ccc(OC)cc1 (centres undefined) | 0.66% (inactive) |
| O=[N+]([O-])c1ccc2oc(-c3cccc(O)c3)nc2c1 | 19.1% (active) |
| N#CC(=C1SC=CS1)c1nc(-c2ccccc2)cs1 | 8.13% (inactive) |
| Nc1nc2c(ncn2[C@@H]2O[C@H](C(=O)N[C@H](Cc3ccccc3)C(=O)NCC3CCCCC3)[C@@H](O)[C@H]2O)c(=O)[nH]1 | -0.41% (inactive) |
| CCCc1cc(=O)[nH]c2nnc(SCC(=O)Nc3nnc(SCC)s3)n12 | 1.68% (inactive) |
| Cc1c(C(=O)Nc2ccccn2)oc2ccc(Br)cc12 | 11.2% (active) |
| O=C(NC1=CC(=O)c2ccccc2C1=O)c1ccccc1 | -6.53% (inactive) |
| CC(C)CC(=O)N/C(N)=N/c1nc2ccccc2s1 | 9.05% (inactive) |
| CC(C)N(Cc1nnc(-c2ccc(Cl)cc2)o1)C(=O)C1=COCCO1 | 0.6% (inactive) |
| C[C@H]1CCC/C=C/C(=O)c2c(O)cc(O)cc2CC(=O)O1 | -13.8% (inactive) |
| O=S(=O)(c1ccccc1)N1CCC(c2nc3ccccc3o2)CC1 | -0.98% (inactive) |
| COc1ccccc1/C=N/N1CCN(Cc2ccccc2Cl)CC1 | 3.82% (inactive) |
| Cc1ccnc(NC(=O)CCNS(=O)(=O)c2ccc(C)c(C)c2)c1 | 17.1% (active) |
| C=CCN1C(=O)N(Cc2ccccc2)c2ccccc2S1(=O)=O | -2.37% (inactive) |
| O=C(CN1CCSCC1)N/N=C/c1ccc(Cl)cc1 | -0.9% (inactive) |
| CC(=O)Nc1nc2ncccn2c1-c1ccc(C(F)(F)F)cc1 | 0.34% (inactive) |
| Cc1sc2ncnc(N3CCC(C(=O)Nc4ccc(F)cc4Cl)CC3)c2c1C | -1.36% (inactive) |
| CN(C)/C=C(\C#N)C(=O)c1cccnc1Oc1cccc(F)c1 | -0.67% (inactive) |
| COc1ccc(CC(=O)Nc2cc(S(=O)(=O)N3CCCCC3)ccc2N2CCN(C)CC2)cc1 | -1.77% (inactive) |
| COc1cccc(-c2nnc(SCCOc3ccc4c(C)cc(=O)oc4c3)o2)c1 | -0.66% (inactive) |

| SMILES | activation |
| --- | --- |
| CN(C)c1ccc(NC(=O)NC2CCCCN(Cc3ccc(Cl)cc3)C2=O)cc1 (centres undefined) | -1.5% (inactive) |
| O=C(OC12CCCN(C1)/C(=C/c1cccnc1)C2)C1CCCC1 (centres undefined) | -3.6% (inactive) |
| CC(=NNC(=S)N1CCCCCC1)c1ccccn1 | 2.43% (inactive) |
| CN(C)CC(=O)N[C@@H]1C[C@@H]2O[C@H](CO)CC[C@@H]2O[C@@H]1CCc1ccc(C#Cc2ccccc2)cc1 | -6.4% (inactive) |
| CNC(=O)C1CCN(S(=O)(=O)c2c(C)noc2/C=C/c2cccc(C)c2)CC1 | 1.09% (inactive) |
| O=C(NCCCN1CCN(c2ccccc2F)CC1)C1CCC(=O)N1C1CCCCC1 (centres undefined) | 0.6% (inactive) |
| COc1ccc(-n2c(COc3ccc(C)cc3)nnc2SCC(=O)Nc2ccc(Oc3ccccc3)cc2)cc1 | 3.51% (inactive) |
| Cn1cnc(C(F)(F)F)c1-c1ccc([N+](=O)[O-])cc1 | 0.97% (inactive) |
| CCOC(=O)C1=C(C(=O)OCC)C2N(Cc3ccc(C#N)cc3)c3ccccc3[C@@]23C[C@@H](C(=O)OC)N(S(=O)(=O)c2ccc(F)cc2)C3=N1 (some centres undefined) | 2.34% (inactive) |
| CCC[C@H]1C(=O)CC[C@@]23CCCN2C(=O)CCC[C@@H]13 | 1.6% (inactive) |
| O=C(c1cccc(C(F)(F)F)c1)N1CC[C@H]2[C@H](CCCN2Cc2cc(F)cc(F)c2)C1 | 1.35% (inactive) |
| O=C(OCc1cc(=O)n2ccsc2n1)C1(c2ccc(Cl)cc2)CC1 | -1.52% (inactive) |
| Nn1c(SCC(=O)N2c3ccccc3Sc3ccccc32)nnc1-c1n[nH]c2c1CCC2 | -2.62% (inactive) |
| CC(C)c1ccc(/C=C2\NC(=O)NC2=O)cc1 | 1.14% (inactive) |
| C=CCNc1nc(Nc2ccc(Cl)cc2)nc(OC)n1 | 2.81% (inactive) |
| O=C(Nn1c(SCc2ccc([N+](=O)[O-])cc2)nc2ccccc2c1=O)c1ccc(F)cc1 | 16.4% (active) |
| COC(=O)c1cccc(Cn2ccc3ccc(-c4ccc5ccn(C(=O)C6CCCCC6)c5c4)cc32)c1 | 3.04% (inactive) |
| CN(C(=O)c1cc2c(=O)n3ccccc3nc2s1)C1CCCCC1 | 13% (active) |
| CCOC(=O)c1c(NC(C)=O)sc2c(O)c(Br)ccc12 | 1.29% (inactive) |
| O=C(NC1CCCCN(Cc2cccc(C(F)(F)F)c2)C1=O)c1ccccc1I (centres undefined) | -2.42% (inactive) |

| SMILES | activation |
| --- | --- |
| Cc1ccc(-c2csc(N(Cc3ccco3)C(=O)c3cccs3)n2)cc1 | 4.33% (inactive) |
| O=C(O)C1CC=CCC1C(=O)NCCc1ccccc1 (centres undefined) | -1.34% (inactive) |
| CS(=O)(=O)N1CCc2nc(-c3ccccc3)sc2C1 | 15.3% (active) |
| CNC(=O)c1sc(Nc2ccc(OCc3ccccc3)cc2)nc1C | -1.9% (inactive) |
| Cc1ccc(NC(=O)N2c3ccccc3SC2c2ccco2)c(C)c1 (centres undefined) | -2.03% (inactive) |
| COc1ccc(C=C2CCC3C(CCCC34OCCO4)C2=O)cc1 (centres undefined) | 2.78% (inactive) |
| COc1ccc(Cn2cc(CN3[C@@H](CC(C)C)COc4cc(Br)ccc4S3(=O)=O)nn2)cc1 | 2.35% (inactive) |
| CCCCC(=O)N[C@@H]1CC[C@@]23CCCN2C(=O)CCC[C@H]3[C@H]1C | 0.52% (inactive) |
| O=C(NC(CC(=O)N1CCN(c2ccccc2)CC1)c1ccccc1)c1ccccc1Cl (centres undefined) | -0.02% (inactive) |
| COC(=O)c1sc(NC(=O)c2ccc(OC)cc2OC)nc1C | 19.3% (active) |
| Fc1ccc2nc(Nc3nc4c(s3)CCCC4)sc2c1 | 12.8% (active) |
| CCC1([N+](=O)[O-])COC(c2ccc(C)cc2)OC1 (centres undefined) | 1.83% (inactive) |
| Cc1cccc(NC(=O)/C=C/c2ccc3c(c2)OCO3)n1 | 17.7% (active) |
| Cc1cccnc1CC(C)NC(=O)c1cc(COc2cncc(Cl)c2)on1 (centres undefined) | 1.14% (inactive) |
| N#Cc1ccccc1OC[C@@H](O)CN1CCC(C(O)(c2ccccc2)c2ccccc2)CC1 | -4.54% (inactive) |
| COC(=O)[C@]12C[C@H](CC(=O)NCc3cccc(C(F)(F)F)c3)C(=O)N(Cc3ccc4c(c3)OCO4)C1=C[C@H](COCc1ccccc1)O[C@@H]2C | 1.05% (inactive) |
| COc1ccc(CCC(C)N2CCc3ccccc3C2)cc1 (centres undefined) | 1.85% (inactive) |
| Cc1nonc1C(=O)N/N=C/c1ccc(O)cc1 | 10.9% (active) |
| Cc1ccc(Cn2cc(CN3[C@@H](C)COc4cc(Br)ccc4S3(=O)=O)nn2)cc1 | -0.49% (inactive) |
